AmpC inh no detg – qHTS Inhibitors of AmpC Beta-Lactamase (assay without detergent). P00811. AmpC nitrocefin hydrolysis, absorbance 480 nm, 0.0001% Triton. Potency, µM (doses to about 57.1 µM), inactives show at the top dose activity change, negative = inhibition, hits mostly inhibitors. 330,000 compounds, 0.52% hits. AID 485341, 2010;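 note: potency is the fitted concentration of half-maximal effect; plate controls were no compound for no effect and no enzyme for full effect; nearly all actives have a fitted effect of over 20% in size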
Target sequence (P00811 whole entry, looked up): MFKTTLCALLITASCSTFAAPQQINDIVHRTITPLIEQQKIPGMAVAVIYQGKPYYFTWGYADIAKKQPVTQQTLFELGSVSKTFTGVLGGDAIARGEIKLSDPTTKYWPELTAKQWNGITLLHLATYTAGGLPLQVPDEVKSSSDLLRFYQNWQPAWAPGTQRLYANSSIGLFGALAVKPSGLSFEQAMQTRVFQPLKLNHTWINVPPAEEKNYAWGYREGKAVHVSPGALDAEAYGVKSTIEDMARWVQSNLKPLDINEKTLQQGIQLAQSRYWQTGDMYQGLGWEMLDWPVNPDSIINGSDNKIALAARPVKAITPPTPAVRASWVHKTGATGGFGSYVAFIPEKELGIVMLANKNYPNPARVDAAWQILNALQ
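AmpC (5.3 nM in the dispensed reagent) in 20 mM phosphate pH 7.0 with 0.01% (detergent screen) or 0.0001% Triton X-100 was preincubated with compounds for 15 min at room temperature. Nitrocefin was then added from an 800 uM solution, and hydrolysis was followed at 480 nm.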
SARS PLpro yeast-1 – qHTS of Yeast-based Assay for SARS-CoV PLP; S. cerevisiae expressing SARS-CoV PLpro, growth rescue; Potency, µM (series often up to 32.9 µM), for inactives: at the highest dose activity, positive = growth rescue, actives largely listed as activators; 330,000 compounds, 0.19% hits; AID 485353, 2010; calls by dose curve; note: potency is the fitted concentration of half-maximal effect; 0% is about no effect; nearly all actives have a fitted effect of over 55% in size
AmpC inh detg – qHTS Inhibitors of AmpC Beta-Lactamase (assay with detergent) | P00811 | AmpC hydrolysis of nitrocefin, absorbance 480 nm, 0.01% Triton | Potency, µM (series often up to 114 µM), for inactives: at the top dose activity change, negative = inhibition, usual class: inhibitors | 370,000 compounds, 0.041% hits;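 note: potency is the fitted concentration of half-maximal effect; 0% = no-compound wells and -100% = no-enzyme wells; nearly all actives have a fitted effect of over 25% in size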
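20 mM phosphate pH 7.0 + 0.01% (detergent screen) or 0.0001% Triton X-100; 5.3 nM AmpC reagent; cpd preinc 15 min RT; nitrocefin (800 uM stock) to start; A480 q20 s × 4 min; Activity was normalised to no-enzyme and no-compound control wells.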
Sm TGR inh – qHTS Assay for the Inhibitors of Schistosoma Mansoni Peroxiredoxins; Schistosoma mansoni thioredoxin glutathione reductase (TGR), Q962Y6; purified TGR, DTNB reduction, TNB absorbance 405 nm; Potency, µM (highest dose often 114 µM), inactives show at the top dose activity change, negative = inhibition, actives largely listed as inhibitors; 360,000 compounds, 3% hits; AID 485364, 2010; note: potency is the fitted concentration of half-maximal effect; % is set by controls: 0 for no effect and ±100 for the full control effect; nearly all actives have a fitted effect of over 60% in size
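Kinetic colorimetric format: TGR-catalysed, NADPH-driven DTNB reduction monitored via TNB absorbance. Enzyme dispensed at 20 nM; compound exposure 15 min at room temperature before reaction start.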
Pf growth 48h – Primary qHTS for delayed death inhibitors of the malarial parasite plastid, 48 hour incubation; P. falciparum luciferase growth in erythrocytes, 48 h; Potency, µM (titrated, usually from 28.7 µM), for the others: top-dose activity change, negative = inhibition, actives largely listed as inhibitors; 310,000 compounds, 5.9% hits; AID 504832, 2011; note: potency is the fitted concentration of half-maximal effect; % is set by controls: 0 for no effect and ±100 for the full control effect
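Here the parasites carry a stable luciferase gene and grow inside erythrocytes in Albumax-based RPMI medium with compound for one erythrocytic cycle. Activity is scored as loss of luminescent signal.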
Pf growth 96h – Primary qHTS for delayed death inhibitors of the malarial parasite plastid, 96 hour incubation; Potency, µM (top dose mostly 28.7 µM), for the others: at the highest dose activity change, negative = inhibition, hits mostly inhibitors; P. falciparum luciferase reporter growth, 96 h; 320,000 compounds, 6.9% hits; AID 504834, 2011; note: potency is the fitted concentration of half-maximal effect; % is set by controls: 0 for no effect and ±100 for the full control effect
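Parasite growth measured via integrated firefly luciferase reporter in P. falciparum. Infected erythrocytes at 2% hematocrit, 0.05% parasitemia final were treated 96 hours at 37 C under 5% CO2, and luminescence was read.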
SARS PLpro yeast-2 – qHTS of Yeast-based Assay for SARS-CoV PLP: Hit Validation; calls only; shares compounds with SARS PLpro yeast-1; yeast expressing SARS-CoV PLpro, growth phenotype rescue; 1,000 compounds, 19% hits; call rule not given here
* = called active by the depositor; i = inactive; ? = inconclusive; / = no result shown; + = active, no number. Compounds with a hit are over-represented: about 12% of the library has one in this group of screens. Unless noted, calls come from the whole dose curve; as a rule, active = well fitted curve in the direction sought with a large enough effect; inconclusive = small, poorly fitted or top-dose-only effect, or another doubt; inactive = no such curve, though single readings can be large; an effect the other way counts as inactive or inconclusive.

SMILES | AmpC inh no detg | SARS PLpro yeast-1 | AmpC inh detg | Sm TGR inh | Pf growth 48h | Pf growth 96h | SARS PLpro yeast-2
CCN1C[C@@H]2[C@@H]3C(=O)N(C)C(=O)[C@@H]3[C@](CC)(C(=O)OC)N2C1=NC | -18% | 3.5µM* | / | / | / | / | i
CNC(=O)N(C1=NCCCCC1)c1ccc(Br)cc1 | -22% | / | -6% | -4% | ? | ? | i
Cc1cccc(C(=O)N2CCN(c3ccc([N+](=O)[O-])c(N4CCOCC4)c3)CC2)c1 | 100% | 4% | 2% | 2% | ? | ? | /
CCOc1ccc(Nc2oc(-c3cccc(Cl)c3)nc2C#N)cc1 | -46% | ? | -8% | ? | / | 25% | ?
Cc1cccc(C)c1NC(=O)Cn1c(=O)c(N2CCCCC2)c(N)n(C)c1=O | -13% | 11µM* | / | / | / | / | i
CCOC(=O)c1cnn(Cc2ccccc2)c1N | -15% | ? | ? | -16% | -18% | 147% | i
CSc1nc(-c2ccco2)cc(-c2ccccc2)c1C#N | -29% | 2% | -12% | ? | 47% | ? | /
Cc1ccc(C(CNC(=O)c2ccco2)N2CCN(C)CC2)cc1 (centres undefined) | -9% | -6% | ? | -10% | 25% | 13% | /
COc1cccc(Cc2nc3ccccc3nc2SCC(=O)N2CCCc3ccccc32)c1 | / | / | 18% | -8% | / | / | /
CC(C)(C)OC(=O)N1CCC[C@H]1c1nnc(SCc2ccccc2Cl)o1 | 112% | -13% | -7% | 0% | ? | ? | /
CC(CNC(=O)Cn1cnc2c(NCc3ccccc3)ncnc21)c1ccccc1 (centres undefined) | -16% | 14µM* | / | / | / | / | +
COc1cc(OC)cc(C(=O)N2CC(=O)Nc3ccccc32)c1 | -5% | -5% | 5% | ? | -24% | ? | /
Fc1cccc(NC(=S)NNc2ccccc2)c1 | -33% | -11% | -4% | -26% | ? | 68% | /
Cc1scc(C(=O)N/N=C/c2ccco2)c1C | -12% | 11% | -3% | ? | 147% | 85% | /
Cc1cccc(C)c1NC(=O)CC1SC2=NCCN2C1=O (centres undefined) | -21% | ? | 1% | 25µM* | -22% | / | i
CC12CC(c3ccccc3O1)N(C(=O)c1ccco1)C(=S)N2c1ccc(F)cc1 (centres undefined) | -22% | -10% | -5% | 28% | ? | / | /
CCn1c(SCC(=O)NC2CCCCC2)nnc1-c1ccccn1 | -4% | 3.5µM* | -2% | -16% | 6% | -3% | i
CCOC(=O)c1cc(-c2ccc(F)cc2)n(CCC(=O)NC2CCC(C)CC2)c1C (centres undefined) | / | / | -3% | 2% | / | / | /
CCOc1ccc(NC(=O)CCCOc2cc(=O)n(C)c3ccccc23)cc1 | -16% | ? | -14% | -2% | -25% | -19% | +
COc1ccc(/C=C(\C#N)C(=O)OCC(=O)NCc2ccc(Cl)cc2)cc1 | -29% | ? | -1% | -21% | ? | ? | i
CC1CCCN(S(=O)(=O)c2cc3c4c(c2)CC(=O)N4CCC3)C1 (centres undefined) | / | / | 1% | 10% | / | / | /
CC12CC(NC(=O)N1c1cccc(C(=O)NCc3ccccn3)c1)c1ccccc1O2 (centres undefined) | 14% | -3% | -23% | 1% | -4% | ? | /
CSc1cccc(NC(=O)CC(c2ccc(F)cc2)N2Cc3ccccc3C2=O)c1 (centres undefined) | / | / | 11% | -1% | / | / | /
COc1cc(OC)cc(C(=O)NC(=S)NNC(=O)c2cnccn2)c1 | -2% | / | 0% | 2% | -23% | ? | i
COc1ccc2c(c1)OC[C@H]1[C@H]2N2C(=O)CN(Cc3ccc(C)cc3)C(=O)[C@@]2(C)[C@H]1c1ccccc1 | 54% | 11µM* | 5% | 1% | ? | ? | i
SMILES | AmpC inh no detg | SARS PLpro yeast-1 | AmpC inh detg | Sm TGR inh | Pf growth 48h | Pf growth 96h | SARS PLpro yeast-2
NC(N)=NC1=NC(=O)/C(=C/c2ccccc2-n2cccn2)S1 | -33% | / | -2% | -1% | 12% | -10% | i
CCCOC(=O)CCCCCCCCC(O)CN1CCCCC1 (centres undefined) | 21% | 3% | -4% | 1% | 81% | ? | /
COc1ccc(-c2cc(C(=O)Oc3ccc(Br)cc3)c3ccccc3n2)cc1 | / | / | 5% | 9% | / | / | /
COc1cc(/C=N/n2c(SC)nnc(C(C)(C)C)c2=O)ccc1O | -24% | 16µM* | -13% | -25% | 2% | 18% | i
CCOc1ccc(CCNC(=O)Cn2ncc3c(=O)oc4ccc(C)cc4c32)cc1 | / | / | 4% | -3% | / | / | /
O=C1c2ccccc2-c2nnc(-c3ccc(F)cc3)cc21 | -23% | 0% | 1% | -22% | -17% | ? | /
O=C(O)c1ccc(Cl)c(S(=O)(=O)NCc2ccco2)c1 | -12% | 9% | ? | ? | 7% | 1% | /
Oc1ccccc1/C=N/Nc1ncc(Br)cn1 | -21% | ? | -11% | 2% | 2.1µM* | -102% | i
CCN(CC(=O)Nc1ccc(NC(C)=O)cc1)C(=O)/C=C/c1c(C)nn(-c2ccc(F)cc2)c1C | 76% | ? | -2% | -16% | ? | ? | i
CCOC(=O)c1cc(C)n(CCCN2CCOCC2)c1C | 115% | -5% | 0% | 2% | -10% | -12% | /
Cc1ccc(S(=O)(=O)N2CCOCC2)cc1C(=O)N1CCN(c2ncccn2)CC1 | 19% | -1% | -7% | -13% | 18% | -2% | /
Cc1sc2ncnc(N/N=C/c3ccccc3O)c2c1C | 31% | 1.1µM* | ? | -5% | 2.9µM* | 6% | ?
COc1ccccc1N(C)S(=O)(=O)c1ccc(C(=O)Nc2ncc(C)s2)cc1 | -31% | 2% | 6% | 2% | ? | ? | /
C=CCc1cccc(/C=N/NC(=O)C(C)Nc2ccc(C)cc2)c1O (centres undefined) | -57% | ? | -3% | 0% | ? | 12µM* | i
O=C(NCCc1ccccc1)C1CCCN(S(=O)(=O)c2cccnc2)C1 (centres undefined) | 11% | 4% | -3% | 28% | -4% | 11% | /
CCN(CC)c1ccc(/C=N/Nc2nc3ccccc3[nH]2)c(O)c1 | -26% | 10µM* | 4% | -2% | / | 1.2µM* | +

High-throughput results (PubChem)
